Compounds with a hit are over-represented: about 7.5% of the library has one in this group of screens.
ELG1 genotox = qHTS screen for small molecules that induce genotoxicity in human embryonic kidney (HEK293T) cells expressing luciferase-tagged ELG1. Potency, µM (doses to about 46 µM), inactives show at the highest dose activity change, positive = activation, hits mostly activators. AID 504466, 2011. HEK293T ELG1-luciferase reporter, luminescence, 16 h. 330,000 tested, 1.3% active; further: % of control where 0% means no effect; nearly all actives have a fitted effect of over 60% in size
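Genotoxic stress is detected as increased luminescence from luciferase-tagged ELG1 in HEK293T cells, measured with ONE-Glo after a 16 hr treatment at 37 °C.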
FLuc counter = qHTS profiling assay for firefly luciferase inhibitor/activator using purifed enzyme and Km concentrations of substrates (counterscreen for miR-21 project). Potency, µM (doses to about 57.5 µM), for the others: at the top dose activity change, negative = inhibition, usual class: inhibitors. 360,000 tested, 6.9% active. Luciferin 4-monooxygenase (Photinus pyralis), P08659. purified FLuc, Km substrates, luminescence inhibition;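 further: plate controls were vehicle for no effect and reference inhibitor for full effect; nearly all actives have a fitted effect of over 55% in size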
Target sequence (P08659 whole entry, looked up): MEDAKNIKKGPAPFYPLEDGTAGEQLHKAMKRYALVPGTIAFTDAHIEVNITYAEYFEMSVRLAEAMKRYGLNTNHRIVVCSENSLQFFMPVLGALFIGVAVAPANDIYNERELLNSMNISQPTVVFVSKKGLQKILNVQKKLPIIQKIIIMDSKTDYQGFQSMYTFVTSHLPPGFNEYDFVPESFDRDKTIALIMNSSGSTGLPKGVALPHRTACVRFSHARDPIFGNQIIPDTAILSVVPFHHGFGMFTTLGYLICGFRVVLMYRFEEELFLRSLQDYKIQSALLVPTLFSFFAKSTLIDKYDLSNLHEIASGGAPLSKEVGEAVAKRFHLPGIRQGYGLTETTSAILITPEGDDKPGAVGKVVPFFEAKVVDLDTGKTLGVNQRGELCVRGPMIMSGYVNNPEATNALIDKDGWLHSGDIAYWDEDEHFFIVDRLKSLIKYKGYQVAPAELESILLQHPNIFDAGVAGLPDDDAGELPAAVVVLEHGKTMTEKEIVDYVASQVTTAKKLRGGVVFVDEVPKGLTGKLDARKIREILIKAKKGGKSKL
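Purified P. pyralis luciferase, 10 nM final, with Km-level 10 uM D-luciferin and 10 uM ATP in 50 mM Tris acetate pH 7.5, 10 mM Mg acetate, 0.01% Tween-20, 0.05% BSA; 6-point qHTS titration about 60 µM downward; luminescence read.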
NPC1 prom act = qHTS Assay for NPC1 Promoter Activators | 320,000 tested, 2.4% active | Potency, µM (top dose mostly 9.22 µM), for inactives: top-dose activation, usual class: activators | Huh7 NPC1 promoter luciferase reporter, 24 h; further: % of control where 0% means no effect; nearly all actives have a fitted effect of over 60% in size
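Compounds in DMSO were transferred onto Huh7 NPC1-luciferase reporter cells pre-incubated 2 h; after 24 h at 37 °C, Amplite reagent was dispensed and luminescence recorded 10 min later.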
Rab9 prom act = qHTS Assay for Rab9 Promoter Activators; Huh7 Rab9 promoter-luciferase reporter, luminescence, 24 h; Potency, µM (titrated, usually from 9.22 µM), without a hit: at the top dose activation, negative = inhibition, most hits filed as activators; 320,000 tested, 2.8% active; AID 485297, 2010; further: % of control where 0% means no effect; nearly all actives have a fitted effect of over 60% in size
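Huh7 cells stably carrying Rab9 promoter–luciferase reporter, plated 1500 cells/well, compound added after 2 h and incubated 24 h at 37 °C; luciferase luminescence then read after 10 min with detection reagent.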
SMN2 splice enh = qHTS Assay for Enhancers of SMN2 Splice Variant Expression; HEK293 SMN2-luciferase splicing reporter, luminescence, 30-36 h; Potency, µM (top dose mostly 46.1 µM), inactives show at the highest dose activity change, positive = activation, most hits filed as activators; 210,000 tested, 2.8% active; AID 1458, 2008; further: % of control where 0% means no effect; nearly all actives have a fitted effect of over 55% in size
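qHTS luciferase splicing reporter: luminescence rises when SMN2 exon 7 is included in transfected HEK293 cells. Compound exposure lasted 30-36 h at 37C, with 4.5 mM final sodium butyrate as control, followed by a ONE-Glo read.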
The depositor's hits bear a star; ? = inconclusive; / = not tested or not shown; [ ] = remark or other dose. The call rests on the fitted dose curve; in most records, active means well fitted curve in the direction sought with a large enough effect; inconclusive means small, poorly fitted or top-dose-only effect, or another doubt; inactive means no such curve, though single readings can be large; an effect the other way counts as inactive or inconclusive. Potency means the concentration at half of the fitted maximal effect.

SMILES	ELG1 genotox	FLuc counter	NPC1 prom act	Rab9 prom act	SMN2 splice enh
COc1ccc(C2CC(c3c(O)cc(C)oc3=O)=NCCS2)c(OC)c1 (stereo not drawn)	10µM*	11µM*	?	-7%	?
CC1=CC(C)=Nc2ccccc2N1	16µM*	17µM*	-1%	-1%	-6%
Cc1oc(-c2ccc(C(=O)NCc3ccccc3Cl)cc2)nc1CN1CCc2ccccc21	/	-6%	/	/	/
Cc1cc(C(=O)Nc2ccccc2C)c2ccccc2n1	-5%	-8%	-1%	0%	/
Cc1cc(NC(=O)CCC(=O)N(c2ccccc2)C(C(=O)NCC2CCCO2)c2cccnc2)no1 (stereo not drawn)	-3%	-7%	-1%	-7%	-7%
CCCCOC(=O)c1ccc(OC(=O)c2cccnc2)cc1	9%	?	1%	-1%	4%
C=C1C=C(C(F)F)n2ncc(C(=O)NCCc3ccc(OC)c(OC)c3)c2N1	/	4%	/	/	/
C/C(=C\C(=S)Nc1ccccc1)Nc1ccccc1	1%	3.8µM*	1%	-4%	15%
COc1ccc(CNC(=O)CCS(=O)(=O)c2ccc3c(c2)oc(=O)n3C)cc1	3%	2%	-4%	-4%	/
CCCCOc1cccc(-c2cc(C(=O)NNC(=S)NCC)c3ccccc3n2)c1	?	1.5µM*	7%	16%	21%
Cc1cc(C)n(C(=O)CNC(=O)c2ccc(Cl)cc2Cl)n1	2%	6.7µM*	2%	1%	/
Cc1ccc(C(=O)O)cc1NC(=O)Nc1ccc2c(c1)OCO2	8%	?	13%	18%	?
O=C(Nc1ccc2c(c1)OCO2)N1CCN(c2ccccc2Cl)CC1	?	19µM*	?	?	1%
CCOC(=O)C1CCN(Cc2ccc(OCc3ccccc3)cc2)CC1	-3%	-16%	-3%	4%	/
O=C1/C(=C\c2cccnc2)CCc2ccccc21	12%	6µM*	-7%	4%	/
C#CC(N)CCC(=O)O (stereo not drawn)	/	/	1%[46.1 µM]	-2%[46.1 µM]	6%
O=c1cnc2cnc(OCc3ccccc3)nc2n1CCc1ccccc1	/	/	/	/	-21%
CCC(=O)O[C@H]1C(O[C@@H]2C(C)[C@H](O[C@H]3C[C@@](C)(OC)C(O)C(C)O3)C(C)C(=O)OC(CC)[C@@](C)(O)C(O)[C@H](C)C(=O)C(C)C[C@]2(C)O)OC(C)CC1N(C)C (stereo partly drawn)	/	/	/	/	-13%
COc1ccc(CCC(=O)Nc2sccc2C#N)cc1	6.5µM*	17µM*	4µM*	2µM*	16µM*
COc1ccc(O)c(/C=C(\C#N)C(=O)Nc2ccccn2)c1	17%	2.4µM*	-2%	-2%	/
C/C(=N/NC(=O)c1cccc(N2CCCC2=O)c1)c1ccc(Br)cc1	6%	15µM*	1%	-2%	/
CCc1ccc(OCc2ccc(C(=O)OC)o2)cc1	?	17µM*	?	?	/
Cc1cnc(C(=O)OCC(=O)c2c[nH]c3ccccc23)cn1	3%	-10%	-2%	1%	/
Cc1cc(=O)oc2cc(NC(=O)c3ccccc3Cl)ccc12	15µM*	11µM*	3.2µM*	3.5µM*	/
O=C(c1ccc(N2CCOCC2)cc1)c1cccs1	?	1.9µM*	0.89µM*	1.1µM*	2.5µM*
SMILES	ELG1 genotox	FLuc counter	NPC1 prom act	Rab9 prom act	SMN2 splice enh
CC(=O)Oc1ccc2nc(/C=C/c3ccccc3)oc(=O)c2c1	3%	1.1µM*	-5%	4%	/
COc1ccc2c(Cl)c(C(=O)N/N=C3\CCCC(=O)C3)sc2c1	2%	17µM*	15%	?	?
COc1ccc(S(N)(=O)=O)cc1C(=O)OCCCOc1ccc(F)cc1	-5%	-1%	-4%	-9%	/
O=C(O)CSC(=S)N1CCCC1	-2%	-3%	-2%	-2%	/
O=C(COC(=O)COc1ccccc1[N+](=O)[O-])Nc1ccc2c(c1)OCO2	4%	/	/	/	/
Nc1n[nH]c(N)c1N=Nc1ccccc1F	7%	?	2%	28%	/
Cc1[nH]c2ccccc2c1C(=O)/C=C/c1ccccc1	14%	4.8µM*	3.2µM*	?	28%
O=C(NCc1cccs1)C(=O)c1cn(CC(=O)N2CCOCC2)c2ccccc12	4%	3%	0%	-7%	-23%
CSc1nnc(NC(=O)c2ccc3c(c2)OCO3)s1	0.26µM*	0.48µM*	0.22µM*	0.11µM*	/
Cc1ccc(C(=O)N/N=C/c2ccc(OC(=O)c3ccccc3Cl)cc2)cn1	2%	-9%	5%	5%	/
COc1ccccc1C(=O)NC(=O)COC(=O)C1CC1C (stereo not drawn)	-7%	8.5µM*	8%	0%	/
COc1cc2ccccc2cc1C(=O)Nc1cccc(-c2nc3cc(C)c(C)cc3o2)c1	/	1.2µM*	/	/	-2%
Cc1cc(Cl)ccc1OCC(=O)NNC(=O)c1ccco1	?	9.5µM*	10%	26%	/
Cc1csc(N/N=C/c2ccc([N+](=O)[O-])cc2)n1	10%	?	?	2.8µM*	/
CC1CN(C(=O)c2ccncc2)CC(C)O1 (stereo not drawn)	-4%	2%	?	-5%	2%
COC(=O)c1sc(NC(=O)c2ccoc2C)nc1C	?	?	29%	?	22µM*
Oc1ccc(/C=N/Nc2cccc3cccnc23)c(O)c1	6.5µM*	4.8µM*	9%	3.2µM*	13µM*
Cc1ccc(NC(=O)CSc2nnc(NC(=O)NC3CCCCC3)s2)cc1	/	0.95µM*	/	/	/
Cc1nc(/C=C/c2ccccc2)[nH]c(=O)c1-c1ccccc1	?	1.9µM*	?	0.63µM*	2.8µM*
Cc1cc(=O)[nH]c(SCCOc2ccc(OC(C)C)cc2)n1	5.2µM*	15µM*	?	?	?
COc1ccccc1OCC(=O)Nc1cc(NC(=O)COc2ccccc2OC)cc(C(=O)O)c1	11%	-13%	1%	4%	/
Fc1cccc(Cc2noc(CN3CCCCC3c3ccccn3)n2)c1 (stereo not drawn)	?	24µM*	?	?	/
O=C(COC(=O)c1ccccc1Br)NC1CCCCCCC1	-1%	/	/	/	/
O=C(COC(=O)COc1ccccc1)Nc1ncc([N+](=O)[O-])s1	-1%	?	3%	3%	/
CSc1nc(C)c(CCOC(=O)c2cccc(C)c2)c(=O)[nH]1	-1%	-9%	-2%	8%	-10%
CSc1ccc(C2C(C(=O)c3ccco3)=C(O)C(=O)N2c2nnc(SC)s2)cc1 (stereo not drawn)	?	?	23%	22%	/
COC(=O)c1ccc(-c2nc3ccc(C)cc3o2)cc1	?	1.2µM*	?	?	4.5µM*
O=C(CN1c2ccccc2S(=O)(=O)c2ccccc21)Nc1ccccc1F	0%	-1%	-2%	-1%	/
Cc1ccc(-c2nnc(N)s2)cc1	?	13µM*	25%	23%	?

Screening data (PubChem BioAssay)
